Inhibition data for 65 compounds are collected here from PubChem BioAssay AID778 (Sanford-Burnham Center for Chemical Genomics, 2007).

Out of some 96,000 compounds screened, about 20,000 (21%) were called active.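 The calls were made as follows: active = CYP2C19 inhibition above a set limit at 5 µM in the primary screen (cut at about 50% in these data); inactive = the rest.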 A selection follows.

The target of this test is Cytochrome P450 2C19 (Homo sapiens) (UniProt P33261). In words: blockers of cytochrome P450 2C19 activity – biochemical, luminescence, ADME assay, primary screen (AID 778).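 Also: plate controls were negative control wells for no effect and 2.5 mM tranylcypromine positive control for full effect.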 Particulars: CYP2C19 Supersomes, luciferin-H EGE luminescence, 30 min; at 5 µM; active compounds read high.
Cytochrome P450 2C19 (Homo sapiens), sequence (P33261 whole entry, looked up): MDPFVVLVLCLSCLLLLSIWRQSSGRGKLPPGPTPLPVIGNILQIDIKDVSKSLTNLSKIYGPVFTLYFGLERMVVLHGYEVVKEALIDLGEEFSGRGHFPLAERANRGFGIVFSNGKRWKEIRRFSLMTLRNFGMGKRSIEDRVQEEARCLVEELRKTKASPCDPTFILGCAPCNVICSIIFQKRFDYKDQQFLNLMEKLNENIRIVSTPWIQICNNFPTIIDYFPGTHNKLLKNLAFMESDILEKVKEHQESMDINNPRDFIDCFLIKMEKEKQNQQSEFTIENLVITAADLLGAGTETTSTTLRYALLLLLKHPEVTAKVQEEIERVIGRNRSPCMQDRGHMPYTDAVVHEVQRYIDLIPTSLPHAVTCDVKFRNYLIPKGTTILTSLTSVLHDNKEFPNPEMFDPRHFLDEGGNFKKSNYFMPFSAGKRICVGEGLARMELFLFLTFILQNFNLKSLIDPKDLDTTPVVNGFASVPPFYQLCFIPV
For `CCCCNC(=S)NNC(=O)c1cc(C)on1`, the inhibition was 26.1% (inactive).
The value for `Cc1cc(C(=O)Nc2ccccc2N2CCOCC2)c2ccccc2n1` was 29.8% (inactive).
For the compound `COc1cc(N=Cc2c(O)[nH]c3ccccc23)cc(OC)c1OC`, the inhibition is 63.9% (active).
The value for `Cc1nc(Cl)c2oc3ccccc3c2n1` was 49.8% (inactive).
The value for `C/C(=C(\C#N)C(=O)NCCCN1CCOCC1)N(C)C` was -11.3% (inactive).
The value for `CC(NC(=O)Nc1ccccc1)c1ccccc1` (stereo not given) was 24.8% (inactive); that for `CC(C)CNC(=O)CC(c1ccccc1)c1c(O)ccc2ccccc12` (stereo not given) was 58.9% (active).
As to `Cc1c(CCO)c(=O)n(-c2ccccc2)n1S(=O)(=O)c1ccc(F)cc1`, the inhibition is 78.5% (active).
For the compound `COc1ccccc1NS(=O)(=O)N(C)C`, the inhibition is 4.9% (inactive).
The value for `O=C(O)[C@@H]1CCCN1c1ncnc2sc3c(c12)CCC3` was 6.9% (inactive); that for `CCOC(=O)C1C(=O)NC(N2CCN(c3ccccc3)CC2)=NC1c1ccco1` (stereo not given) was 6.9% (inactive); that for `CCOc1cccc(=O)c2c(C)n(CC3CCCO3)c(C)c12` (stereo not given) was 92.1% (active).
The value for `Nc1ccc(C(=O)OCC(=O)NC2CCCc3ccccc32)cc1[N+](=O)[O-]` (stereo not given) was 34.6% (inactive).
Regarding `Cc1ccc(CNC(=O)CCCNC(=O)c2ccc(Cl)cc2)n1C`, the inhibition is 60.2% (active).
The result for `CCn1c(COc2cccc(OC)c2)nnc1SCC(=O)N1CCOCC1` reads 9.6% (inactive); that for `O=C(CS(=O)(=O)c1cn(Cc2ccc(Cl)cc2)c2ccccc12)N1CCOCC1`, 35.4% (inactive); that for `CC1Cc2ccccc2N1C(=O)CSc1nc2ccccc2o1` (stereo not given), 76.8% (active).
The value for `COc1ccc(CCn2c(NCCCN3CCOCC3)nc3c2c(=O)[nH]c(=O)n3C)cc1` was 25.2% (inactive); that for `COc1ccc2nc(SCC(=O)Nc3c(C)cc(C)cc3C)[nH]c2c1` was 64.3% (active).
The result for `O=C(Nc1ccc(Cl)cn1)c1cnn2cccnc12` reads 0.1% (inactive).
Regarding `C=CCn1c(-c2ccc3[nH]c(C)c(C)c3c2)n[nH]c1=S`, the inhibition was 29.1% (inactive).
The result for `CCOc1ccc2nc(NCCNS(=O)(=O)c3ccccc3)c(C#N)cc2c1` reads 24.6% (inactive); that for `COc1ccccc1NC(=S)NC(=O)C(C)C`, 16.5% (inactive); that for `CCS(=O)(=O)n1nc(-c2ccccc2)nc1SCc1ccccc1`, 90.1% (active).
The value for `Brc1cnc(N2CCCC2)nc1N1CCCCC1` was 1.7% (inactive); that for `N=c1c2c3c(sc2ncn1N)CCCCC3` was -16% (inactive); that for `COc1ccc(N2CC(C)Cn3c2nc2c3c(=O)n(Cc3ccccc3F)c(=O)n2C)c(OC)c1` (stereo not given) was -10.2% (inactive).
With `COc1ccc(CC(NC(C)=O)C(=O)NC2CCN(C(=O)Nc3ccc(C#N)cc3)CC2)cc1OC` (stereo not given), the inhibition is 32% (inactive).
The result for `Cc1cc(C)nc(NC(=O)C(C)N2C(=O)c3ccccc3C2=O)n1` (stereo not given) reads -21.4% (inactive); that for `CCOc1ccc(/C(O)=C2/C(=O)C(=O)N(Cc3cccnc3)C2c2ccc(N(C)C)cc2)c(C)c1` (stereo not given), 3.8% (inactive).
The value for `COc1ccccc1Cc1nc(-c2ccc(C)cc2)no1` was 35.6% (inactive).
With `CCOC(=O)c1cccc(NC(=O)CCn2nnc3ccccc32)c1`, the inhibition is 23.3% (inactive).
Consider `CC(C)NS(=O)(=O)c1ccc(CCC(=O)N2CCOCC2)cc1`, for which the inhibition is 14.2% (inactive).
The result for `COc1cc(/C=N/O)cc(Br)c1OCc1cccc(Cl)c1` reads 4.4% (inactive).
The result for `O=C1CC2(CCCCC2)Oc2ccc(OCC(=O)N3CCOCC3)cc21` reads -3.8% (inactive).
The value for `CCn1cc(C(=O)N2CCN(C3CCCCC3)CC2)c2cc(OC)c(OC)cc2c1=O` was 13.8% (inactive).
Consider `Cc1ccccc1-c1nc(CS(=O)(=O)CC(=O)N2CCc3ccccc3C2)c(C)o1`, for which the inhibition is 69.4% (active).
The result for `O=c1[nH]c(-c2ccccc2)c(-c2ccccc2)[nH]1` reads 1.3% (inactive).
With `O=C1NC(Nc2nc3ccccc3s2)(C(F)(F)F)C(=O)N1C1CCCCC1` (stereo not given), the inhibition is 68.9% (active).
The result for `Cc1nnc(SCC(=O)NCc2ccccc2)s1` reads -3.1% (inactive).
Turning to `O=C(Nc1ccccc1)OCc1cc(-c2ccc(Cl)cc2)on1`, the inhibition is 16.6% (inactive).
The value for `O=C1c2ccccc2C(=O)c2c1cccc2N1CCN(Cc2ccccc2)CC1` was 13.4% (inactive); that for `Cc1cc(C)c(OCC(=O)N/N=C/c2ccco2)c(C)c1` was 41.2% (inactive).
In the case of `Cc1cc(C(F)(F)F)n2ncc(-c3ccccc3)c2n1`, the inhibition was 21.2% (inactive).
The result for `O=C(OCc1cc2ccccc2[nH]c1=O)c1cccnc1` reads 25.1% (inactive); that for `CCOc1cccc(NC(=O)C2CCCN(S(=O)(=O)c3ccc(OC)cc3)C2)c1` (stereo not given), 48.2% (inactive).
The result for `CCOC(=O)Nc1ccc2c(c1)N(C(=O)CCN1CCN(CCO)CC1)c1ccccc1CC2` reads -24.8% (inactive).
The value for `CCOC(=O)CCCNC(=O)CN1C(=O)NC(CCc2ccccc2)C1=O` (stereo not given) was -2.6% (inactive).
On to `Cc1onc(-c2ccccc2Cl)c1C(=O)OCC(=O)c1ccccc1`, for which the inhibition was 58.1% (active).
In the case of `CCCCc1cc(=O)oc2cc(C)cc(OCc3nn[nH]n3)c12`, the inhibition is 11.2% (inactive).
As to `FC(F)(F)COc1nc(N2CCCCC2)nc(N2CCNCC2)n1`, the inhibition is -9.3% (inactive).
The value for `O=S(=O)(NCC1OCCc2ccccc21)c1ccccc1` (stereo not given) was 53.6% (active).
The value for `O=c1cccc(-c2ccc(Br)cc2)o1` was -9.6% (inactive).
In the case of `CCOC(=O)c1c(C)c(C(=O)NCCc2ccc(S(N)(=O)=O)cc2)c(C)n1CC`, the inhibition was 1.4% (inactive).
`CCOC(=O)C1CCN(C(=O)Nc2ccc(Cl)cc2)CC1`: the inhibition was 63.1% (active).
Take `Cc1nnc(SCC(=O)N2CCc3ccccc32)n1-c1ccccc1`: the inhibition was 3.9% (inactive).
For `CNC(=O)c1ccc2nc(NC(C)=O)sc2c1`, the inhibition was 2.4% (inactive).
The value for `CCc1nn(-c2cc(Oc3cccc4ccccc34)nc(-c3ccccc3)n2)c(N)c1C#N` was 0.4% (inactive); that for `O=C(CCCN1C(=O)c2ccccc2C1=O)Oc1ccc(Cl)cc1` was 14.2% (inactive).
The result for `Cc1ccc(S(=O)(=O)N(CC(=O)NCCSC2CCCCC2)c2ccccc2F)cc1` reads -4.4% (inactive); that for `Cc1nnc(OCC(=O)NCCC2=CCCCC2)c2ccccc12`, 55.2% (active).
The result for `CC1CCCC(C)N1C(=O)CN1CCN(c2nc(-c3ccc(F)cc3)cs2)CC1` (stereo not given) reads 7.4% (inactive); that for `CN(c1ccc(C(=O)NCc2ccccn2)cc1)S(C)(=O)=O`, 14.5% (inactive).
For the compound `COc1ccccc1Oc1ccc(S(=O)(=O)Nc2cccnc2)cc1`, the inhibition was 87.6% (active).
The value for `O=S(=O)(c1ccc2ccccc2c1)N1CCN(S(=O)(=O)N2CCOCC2)CC1` was 20.2% (inactive).

Usually inhibition stands for the relative decrease from the control value, in per cent.
